Source: PubChem
G9a inh: G9a (human) methyltransferase inhibition; AID 504332; actives 8.8% (n = 350,000); G9a H3K9 monomethylation, AlphaScreen, 2 h; Potency, µM (doses to about 102 µM), without a hit: at the top dose activity, negative = inhibition, usual class: inhibitors; Q96KQ7; note: % is set by controls: 0 for no effect and ±100 for the full control effect; nearly all actives have a fitted effect of over 75% in size
Target sequence (Q96KQ7 913-1193 limits assumed): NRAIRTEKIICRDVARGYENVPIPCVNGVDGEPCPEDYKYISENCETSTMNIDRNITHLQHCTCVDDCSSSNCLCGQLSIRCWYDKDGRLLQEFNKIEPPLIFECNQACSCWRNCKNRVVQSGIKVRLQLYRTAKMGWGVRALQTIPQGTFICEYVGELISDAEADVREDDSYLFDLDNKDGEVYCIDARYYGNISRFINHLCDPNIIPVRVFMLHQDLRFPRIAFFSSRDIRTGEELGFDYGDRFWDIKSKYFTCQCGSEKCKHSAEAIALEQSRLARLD
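AlphaScreen detection with an anti-monomethyl H3K9 antibody quantified product after a 2 h room-temperature reaction containing 500 nM biotinylated H3K9 peptide, 20 µM SAM and 20 nM enzyme, which had been preincubated 15 min with compound.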
JMJD2A Tudor: blocks the human JMJD2A Tudor domain; AID 504339; O75164; actives 4.4% (n = 390,000); Potency, µM (highest dose often 114 µM), for inactives: at the highest dose activity change, negative = inhibition, usual class: inhibitors; AlphaScreen JMJD2A-Tudor / H3K4me3 peptide binding; note: % is set by controls: 0 for no effect and ±100 for the full control effect; nearly all actives have a fitted effect of over 50% in size
BAZ2B inh: blocks human BAZ2B | Potency, µM (top dose mostly 114 µM), for the others: at the highest dose activity change, negative = inhibition, hits mostly inhibitors | Q9UIF8 | actives 4.4% (n = 360,000) | AlphaScreen BAZ2B-H3K14Ac peptide displacement; note: % is set by controls: 0 for no effect and ±100 for the full control effect; nearly all actives have a fitted effect of over 60% in size
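BAZ2B (50 nM) with biotin-H3(5-23)K14Ac peptide (50 nM) in PBS pH 7.4, 0.01% Tween-20, preformed 30 min, then compound 30 min at room temperature; top concentration 110uM. AlphaScreen streptavidin donor/nickel chelate acceptor beads (10 ug/mL final), 20 min dark, signal read.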
HP1b binding inh: inhibitors of HP1-beta chromodomain binding to methylated histone tails; AID 540317; AlphaScreen HP1-beta / biotin-H3K9me3 peptide binding; Potency, µM (titrated, usually from 114 µM), for the others: top-dose activity change, negative = inhibition, actives largely listed as inhibitors; actives 0.56% (n = 390,000); note: nearly all actives have a fitted effect of over 70% in size
Target sequence (P83916 whole entry, looked up): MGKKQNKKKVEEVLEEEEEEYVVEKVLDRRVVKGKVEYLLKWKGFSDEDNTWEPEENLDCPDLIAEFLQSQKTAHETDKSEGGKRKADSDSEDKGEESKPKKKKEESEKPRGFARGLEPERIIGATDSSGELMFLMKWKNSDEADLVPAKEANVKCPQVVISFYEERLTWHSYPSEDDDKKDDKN
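HP1-beta protein (50 nM final) preincubated 30 min at room temperature with biotinylated H3(1-18)K9me3 peptide (50 nM) in PBS pH 7.4, 0.01% Tween-20, then compound added for 30 min. AlphaScreen streptavidin donor/nickel chelate acceptor beads (10 ug/mL final), 30 min dark, luminescence read.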
GLS inhibitor: glutaminase GLS (human) inhibition. O94925. GLS enzymatic activity, qHTS titration. Potency, µM (highest dose often 45.5 µM), for inactives: top-dose activity change, negative = inhibition, most hits filed as inhibitors. actives 0.21% (n = 410,000). AID 624170; note: % is set by controls: 0 for no effect and ±100 for the full control effect
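Enzyme dispensed in phosphate buffer (45 mM, pH 8.2, 0.02% Tween-20), compounds pinned in, then 1 mM L-glutamine solution and the glutamate oxidase–HRP–Amplex Red mix added; fluorescence read immediately and again after 30 min at room temperature.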
The depositor's hits bear a star; [ ] = remark or other dose. Only some compounds are listed: those with a hit (about 10% of all), similar ones and a draw of the others. Calls come from the whole dose curve; as a rule, active = well fitted curve in the direction sought with a large enough effect; inconclusive = small, poorly fitted or top-dose-only effect, or another doubt; inactive = no such curve, though single readings can be large; an effect the other way counts as inactive or inconclusive. Potency is the fitted concentration of half-maximal effect.

What do the screens show for `Cc1ccc(C(=O)COC(=O)c2cc(=O)[nH]c3ccccc23)cc1C`?
G9a inh: 28.2µM*; JMJD2A Tudor: -33.0%; BAZ2B inh: 50.1µM*; HP1b binding inh: inconclusive; GLS inhibitor: -7.9%

How did COc1ccccc1NC(=O)Nc1nc(CC(=O)NCc2c(F)cccc2F)cs1 do in these assays?
G9a inh: -27.9%; JMJD2A Tudor: -5.4%; BAZ2B inh: -5.6%; HP1b binding inh: 32.2%; GLS inhibitor: 10.7%

How did O=C(NCCCN1CCCC1=O)C1CCN(S(=O)(=O)c2c(Cl)cccc2Cl)CC1 do in these assays?
G9a inh: -49.5%; JMJD2A Tudor: -6.9%; BAZ2B inh: 7.4%; HP1b binding inh: 25.2%; GLS inhibitor: -0.2%

Results for CN(C)c1ccc(N/C=C/C(=O)c2ccccc2)cc1 ?
G9a inh: 5.62µM*; JMJD2A Tudor: inconclusive; BAZ2B inh: inconclusive; HP1b binding inh: -20.3%; GLS inhibitor: 7.6%

How did CN(Cc1ccccc1)C(=O)COC(=O)c1ccc[nH]c1=O do in these assays?
JMJD2A Tudor: 22.4µM*; HP1b binding inh: 22.9%; GLS inhibitor: 2.2%

How did COc1cccc(N=Nc2c(=O)[nH]n3c(=O)cc(C)[nH]c23)c1 do in these assays?
G9a inh: inconclusive; JMJD2A Tudor: inconclusive; BAZ2B inh: 50.1µM*; HP1b binding inh: -6.7%; GLS inhibitor: 33.8%

Results for O=C(c1cc(C2CC2)nn1-c1ccccc1)N1CCN(c2ccccc2O)CC1 ?
JMJD2A Tudor: -34.2%; HP1b binding inh: 7.6%; GLS inhibitor: inconclusive

How did Cc1cc(C)nc(SCC(=O)N/N=C\c2sccc2C)n1 do in these assays?
G9a inh: 9.7%; JMJD2A Tudor: -9.3%; BAZ2B inh: -0.3%; HP1b binding inh: 25.1%; GLS inhibitor: 3.4%

How did C/C(=N\Nc1ccc(Cl)c(C(=O)O)c1)c1ccc(Br)s1 do in these assays?
G9a inh: 35.5µM*; JMJD2A Tudor: 28.2µM*; BAZ2B inh: inconclusive; HP1b binding inh: inconclusive; GLS inhibitor: 39.5%

What do the screens show for `O=C(O)c1ccc(/C=N/Nc2nnnn2-c2ccccc2)cc1`?
G9a inh: 14.5%[59 µM]; JMJD2A Tudor: -9.8%; BAZ2B inh: 5.8%; HP1b binding inh: 48.7%; GLS inhibitor: -19.0%

What do the screens show for `CC1(C)CCCN(C(=O)c2ccc3c(c2NCCO)C(=O)c2ccccc2C3=O)C1`?
G9a inh: 35.5µM*; JMJD2A Tudor: 39.8µM*; BAZ2B inh: 14.1µM*; HP1b binding inh: -78.8%; GLS inhibitor: -9.9%

Results for Cc1ccc(N(Cc2ccc(C(=O)NCC3CCCO3)cc2)S(C)(=O)=O)cc1C (stereo not given) ?
G9a inh: 4.3%; JMJD2A Tudor: -8.3%; BAZ2B inh: -16.8%; HP1b binding inh: 5.3%; GLS inhibitor: -0.6%

How did Cc1cc(C)cc(NC(=S)NCc2ccc3[nH]c4c(c3c2)CCCC4)c1 do in these assays?
G9a inh: inconclusive; JMJD2A Tudor: 50.1µM*; BAZ2B inh: 31.6µM*; HP1b binding inh: inconclusive; GLS inhibitor: 4.2%

What do the screens show for `COc1ccc(NC(=O)Cn2ncc3c(C)n(Cc4cccc(Cl)c4)c(C)c3c2=O)cc1`?
G9a inh: 2.4%[59 µM]; JMJD2A Tudor: 1.0%; BAZ2B inh: -2.3%; HP1b binding inh: 56.0%; GLS inhibitor: -7.9%

What do the screens show for `CNC(C)C(=O)NC(C(=O)N1CCCC1C(=O)NNc1ccccc1)C(C)C` (stereo not given)?
G9a inh: 16.2%[2.33 µM]; JMJD2A Tudor: inconclusive; BAZ2B inh: inconclusive; HP1b binding inh: 20.0%; GLS inhibitor: 25.3%

How did O=C(O)c1cc(-c2cccnc2)nn1-c1ccccn1 do in these assays?
G9a inh: 28.2µM*; JMJD2A Tudor: -8.5%; BAZ2B inh: inconclusive; HP1b binding inh: 36.2%; GLS inhibitor: 0.1%

What do the screens show for `Nn1c(C2COc3ccccc3O2)n[nH]c1=S` (stereo not given)?
G9a inh: 2.82µM*; JMJD2A Tudor: 8.91µM*; BAZ2B inh: inconclusive; HP1b binding inh: -16.8%; GLS inhibitor: 5.2%

Results for O=S(=O)(c1ccccc1)N1N=C(c2ccc(Br)cc2)CC1c1ccco1 (stereo not given) ?
G9a inh: inconclusive; JMJD2A Tudor: 15.8µM*; BAZ2B inh: -17.1%; HP1b binding inh: -1.0%; GLS inhibitor: inconclusive

How did CN(CC(=O)NCc1ccccc1)S(=O)(=O)c1ccc2[nH]c3c(c2c1)CCCC3 do in these assays?
G9a inh: inconclusive; JMJD2A Tudor: inconclusive; BAZ2B inh: inconclusive; HP1b binding inh: 0.7%; GLS inhibitor: 3.4%

How did COc1cccc(-c2cn(-c3cccc(C(F)(F)F)c3)c(=S)[nH]2)c1 do in these assays?
G9a inh: 22.7%[0.501 µM]; JMJD2A Tudor: -8.5%; BAZ2B inh: -23.6%; HP1b binding inh: 20.5%; GLS inhibitor: -24.7%

What do the screens show for `O=C(NCCc1ccccc1)c1nc2ncccn2n1`?
G9a inh: -0.2%; JMJD2A Tudor: -9.6%; BAZ2B inh: 8.5%; HP1b binding inh: 18.3%; GLS inhibitor: -2.0%

How did CC1(C)CC(=O)C(N=Nc2ccc(S(=O)(=O)N3CCOCC3)cc2)=C(O)C1 do in these assays?
G9a inh: -17.3%[59 µM]; JMJD2A Tudor: 35.5µM*; BAZ2B inh: -15.6%; HP1b binding inh: 3.3%; GLS inhibitor: -8.8%

What do the screens show for `CCOC(=O)c1cnc(-n2nc(C)cc2C)[nH]c1=O`?
G9a inh: -4.3%; JMJD2A Tudor: -17.6%[11.4 µM]; BAZ2B inh: 39.8µM*; HP1b binding inh: 36.2%; GLS inhibitor: -3.2%

Results for O=C(O)CSc1cc(NS(=O)(=O)c2ccc(Br)cc2)c2ccccc2c1O ?
G9a inh: 1.78µM*; JMJD2A Tudor: 20µM*; BAZ2B inh: 35.5µM*; HP1b binding inh: 14.1µM*; GLS inhibitor: inconclusive

Results for O=c1c2ccccc2sn1-c1cc(S(=O)(=O)N2CCOCC2)ccc1N1CCOCC1 ?
JMJD2A Tudor: 3.98µM*; BAZ2B inh: 3.55µM*; HP1b binding inh: 8.91µM*; GLS inhibitor: inconclusive

How did CCC(C)Sc1ccc([C@@H]2[C@H]3C(=O)N(CC)C(=O)[C@H]3[C@]3(C(=O)OC)CCCN23)cc1OC (stereo not given in full) do in these assays?
G9a inh: 1.0%[2.33 µM]; JMJD2A Tudor: inconclusive; BAZ2B inh: inconclusive; HP1b binding inh: 13.8%; GLS inhibitor: 17.7%
